Measured values published in PubChem BioAssay AID432 (Sanford-Burnham Center for Chemical Genomics, 2006).
Hit rate of the full screen: of about 64,000 compounds, about 15 (0.02%) were called active. No rule for the calls is given here. These entries were drawn from the full list. Results with a measured potency or affinity are listed apart.

biological target: Bcl-2-related protein A1 (Mus musculus) (UniProt Q07440); experiment: Bfl-1 inhibitors, primary screen, biochemical, fluorescence polarization, FITC-Bid, mouse (AID 432); conditions: FITC-Bid BH3 peptide fluorescence polarization displacement; at 20 µM; active compounds read high
Sequence (Q07440 whole entry, looked up): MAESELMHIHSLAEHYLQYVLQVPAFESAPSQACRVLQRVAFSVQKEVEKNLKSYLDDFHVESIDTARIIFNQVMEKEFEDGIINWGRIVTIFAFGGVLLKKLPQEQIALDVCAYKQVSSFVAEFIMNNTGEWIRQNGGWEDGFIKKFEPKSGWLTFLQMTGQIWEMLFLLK

displacement, inactive:
COC(=O)C(C)n1cnc2c(cnn2-c2ccc(Cl)cc2)c1=O (stereo not drawn) 1.6%
CCCCCNC(=O)C(C#N)c1nc2ccccc2nc1N1CCCC1 (stereo not drawn) 34.3%
Cn1c(SCc2ccccc2Cl)nnc1-c1cnccn1 -5.3%
COc1ccccc1OC(=O)c1ccc(SC)cc1OC -2.3%
Cc1cc(OCC(=O)Nc2cc(-c3nn4c(C)nnc4s3)ccc2C)ccc1Cl 10%
O=C1c2ccccc2C(Nc2ccc(S(=O)(=O)N3CCOCC3)cc2)N1c1cccnc1 (stereo not drawn) 8.2%
N#CC1=C(N)OC2=C(C(=O)CCC2)C1c1ccsc1 (stereo not drawn) -2.3%
Cc1csc2ncc(C(=O)Nc3cccc(C(F)(F)F)c3)c(=O)n12 -2%
Cc1ccc(-n2cccc2C(=S)N=P(N(C)C)(N(C)C)N(C)C)cc1 22.3%
Cc1ccccc1OCC(=O)NCCN(C)C -12%
CCCN1Cc2cccc(C(=O)Nc3ccc4c(c3)OCO4)c2C1=O -7.1%
COc1ccc(CCNC(=O)CSc2nnc(Cn3c(=O)sc4ccccc43)n2C)cc1OC 4.6%
O=C(c1ccc(Br)o1)N(Cc1ccccc1)c1ccccn1 -6.6%
Cn1c(=O)[nH]c(=O)c2c1nc(N1CCN(c3ccccc3)CC1)n2CCSc1ncccn1 4.5%
Fc1ccc(-c2nnc3ccc(N4CCCC4)nn23)cc1 -8.2%
FC(F)(F)c1cccc(N2CCN(c3ccc4nnc(-c5ccccc5)n4n3)CC2)c1 0.4%
COc1ccc2cnn(CCOc3ccccc3)c(=O)c2c1OC -3.4%
CCCn1c(SCC(=O)NCc2ccco2)nc2c1c(=O)n(C)c(=O)n2C -5.1%
CCOC(=O)C(NC(C)=O)(Nc1ccc(S(=O)(=O)Nc2onc(C)c2C)cc1)C(F)(F)F (stereo not drawn) -2.1%
Cc1ccc(Nc2nc(C)cc(C)n2)c(Br)c1 -3.3%
CC(C)(C)NC(=O)NC(=O)COC(=O)C1CC(=O)N(Cc2ccccc2)C1 (stereo not drawn) -5.1%
CCCCCOc1ccc(/C=c2\sc3ncnn3c2=O)cc1 -9%
Cc1csc(NC(=O)CSc2nnc(-c3ccco3)n2C)n1 -7.7%
COC(=O)c1[nH]c2ccc(C)cc2c1NC(=O)CN1CCCCC1C (stereo not drawn) -1.2%
COc1ccccc1CNc1ncnc2c1cnn2-c1ccccc1 -2.9%
CN(C(=O)COC(=O)COc1ccccc1F)C1CCS(=O)(=O)C1 (stereo not drawn) -1.5%
C=CCn1c(C)cc(C(=O)CSc2nnc(NCc3ccccc3)s2)c1C 3.3%
CCOc1ccccc1C(=O)NCc1ccc2c(c1)OCO2 2.9%
COc1ccc(NC(=O)C23CCC(C)(C(=O)C2)C3(C)C)cc1 (stereo not drawn) -1.2%
COC(=O)c1cn(C(=O)OC)c2ccccc12 -6.7%
Oc1ccc(C=Nc2cccc3ncccc23)c(O)c1 4.8%
Nc1ccc2ncccc2c1 -3.5%
COc1ccc(-c2nnc3sc(-c4ccccc4OC)nn23)cc1 0.2%
COc1cccc(OC)c1-c1nn2c(-c3ccco3)nnc2s1 -0.8%
CCOc1ccc(-c2nnc3sc(-c4c(OC)cccc4OC)nn23)cc1 7.5%
COc1cccc(OC)c1-c1nn2c(-c3ccccc3Cl)nnc2s1 -6.5%
CSc1nnc(-c2ccccc2)n1C -1.8%
CCC(=O)N1CCc2cc(S(=O)(=O)CCC(=O)NCc3cccs3)ccc21 3.1%
CC(=O)Nc1ccc(NCC(O)COc2ccccc2)cc1 (stereo not drawn) 9.6%
CC(=O)N1CCc2cc(S(=O)(=O)NCCC(=O)N3CCN(c4ccccn4)CC3)ccc21 0.4%
Cc1cc(=O)n2ncnc2n1COCCO -8.2%
CCOC(=O)CCS(=O)(=O)c1nc(-c2ccccc2)cc(C(F)(F)F)n1 37.1%
COCC(C)NC(=O)CCS(=O)(=O)c1nc(-c2ccc(OC)cc2)cc(C(F)(F)F)n1 (stereo not drawn) 6.4%
CCOC(=O)c1cnn2c(C)cc(-c3ccc(F)cc3)nc12 -7.8%
Cc1cc(NC(=O)CCS(=O)(=O)c2nc(-c3ccccc3)cc(C(F)(F)F)n2)no1 -3%
CCC(=O)N1c2ccccc2-c2nnc(SC)nc2OC1c1ccc(OC)c(OC)c1 (stereo not drawn) 0.1%
COc1cc(OC)c(C2Oc3nc(SC)nnc3-c3ccccc3N2C(C)=O)cc1OC (stereo not drawn) 3.4%
CC(=O)NC1C(=O)N=C(SCC(=O)NCc2ccccc2)NC1=O (stereo not drawn) 1.1%
O=c1n(-c2ccccc2)c(=O)n(Cc2ccccn2)n1Cc1ccccn1 -5.3%
Cc1nc2ccc(S(=O)(=O)Nc3ccccc3C)cc2s1 -3.4%
COc1ccc2c3c(cccc13)OCC2=O 12.2%
COc1ccc(C(C)=O)c2c(O)cccc12 -0.9%
CCn1c(N)c(C(=O)NC)sc1=S -2%
Cc1ccc(-c2nnc(COc3cccc(-n4cnnn4)c3)o2)cc1 -4.7%
C=CCn1cc(C(=O)NCCOC)c(=O)c2cc(S(=O)(=O)N(CC)CC)ccc21 1.1%
O=C(NC1CCCCNC1=O)c1ccc(Cl)cc1 (stereo not drawn) -4%
CC1(C)CC(=O)C(C=NCCN2CCN(C(=O)CC3CCCC3)CC2)=C(O)C1 -1.8%
O=C1CSC(c2cn(-c3ccccc3)nc2-c2cc3ccccc3oc2=O)N1Cc1ccco1 (stereo not drawn) -5.3%
COc1ccc(S(=O)(=O)N[C@@H](CC(C)C)C(=O)O)cc1 -6%
Cc1nc2c(c(=O)n1Cc1ccccc1Cl)c1nc3ccccc3nc1n2Cc1ccco1 -10.7%
N#Cc1c(NC(=O)CSc2nc(-c3ccco3)cc(C(F)(F)F)n2)sc2c1CCCC2 -0.1%
COc1ccc(C(=O)N2CCN(c3nnnn3-c3ccccc3)CC2)cc1OC 3.7%
Cc1cc(Nc2c(C)cccc2C)n2nc(C)nc2n1 -2.1%
